{
  "source": "PubChem BioAssay AID590",
  "about": "(National Center for Advancing Translational Sciences (NCATS), 2007)",
  "note": "Screen size: about 59,000 compounds; about 6,500 (11%) were called active. About 15% were inconclusive and are not listed. No stated cut-off is given here; in the data, active means max dye-equivalent concentration above about 10 nM; inconclusive means mostly about 1.1 nM to 9.6 nM; inactive means weaker than that. The full list was thinned out, with actives kept by preference.",
  "data": [
    {"assay": "qHTS Assay for Spectroscopic Profiling in A350 Spectral Region", "conditions": "Compound autofluorescence, 340/450 nm, Alexa 350 dye-equivalents; hits give high values", "text": "NIH Molecular Libraries Screening Centers Network [MLSCN]\nNIH Chemical Genomics Center [NCGC]\nOccasionally, the artifactual effect may originate from the compounds own spectral or other biophysical properties which generally tend to track its assay concentration. Pre-screening/profiling the library with respect to the compounds spectral properties should help one exclude false positives early on. While the most informative fluorescent profiling data set is obtained by performing a full excitation and emission scan of each well by using a monochromator-based plate reader, such an approach is practical only on a very limited scale as scanning each well requires long time. An alternative approach, applied here, is to perform plate reader scans using selected excitation and emission wavelength pairs to generate a multidimensional relational database that correlates compound concentration and the respective relative fluorescence intensity at a given wavelength set. A standard curve of Alexa 350 (A 350) present on each plate as six-point concentration series, was used to compute a normalized fluorescence response, termed dye-equivalent concentration, for each compound at each concentration.\nNCGC Assay Protocol Summary:\n100 mM Tris buffer, pH 8.0\nThe wells in columns 1 through 4 of a Kalypsys polypropylene 1536-well compound plate were filled with standard solutions of fluorophore corresponding to the spectral region of interest. Solutions of A 350 were placed in the following wells: I1, J1: 3 mM, I2, J2: 300 uM, I3, J3: 30 uM, I4, J4: zero (DMSO), K1, L1: 3 uM, K2, L2: […], K3, L3: 300 nM, K4, L4: zero (DMSO).\nSix uL of buffer were dispensed to 1536-well Greiner black plates. Compounds and dye standards (23 nL) were transferred via Kalypsys PinTool. The plates were incubated for 15 min at room temperature, and then read on ViewLux (Perkin-Elmer) High-throughput CCD imager using 340 nm and 450 nm excitation and emission filter set.\nKeywords: NIH Roadmap, MLSCN, MLI, MLSMR, qHTS, NCGC, A350, A-350, Fluorescent Profiling.", "values": [
      {"smiles": "Cc1ccc(Cn2nnnc2CN2CCC(n3nnc4ccccc43)CC2)cc1", "max dye-equivalent concentration": "inactive"},
      {"smiles": "N[C@@H](Cc1c[nH]c2ccccc12)c1nnc(SCc2c(F)cccc2Cl)o1", "max dye-equivalent concentration": "inactive"},
      {"smiles": "CC(=O)c1c(O)c(C)c(O)c(Cc2c(O)c3c(c(C(=O)/C=C\\c4ccccc4)c2O)OC(C)(C)C=C3)c1O", "max dye-equivalent concentration": "inactive"},
      {"smiles": "CSC1=NP(=S)(SC)N(C)c2nc3n(c21)CCC3", "note": "(stereo not given)", "max dye-equivalent concentration": "26 nM (active)"},
      {"smiles": "c1ccc2c(c1)[I+]c1ccccc1-2", "max dye-equivalent concentration": "inactive"},
      {"smiles": "O=C(Nc1cccc(F)c1)N1CC[C@@]2(CCCN(C(=O)Oc3ccccc3)C2)C1", "max dye-equivalent concentration": "inactive"},
      {"smiles": "N[C@H](C(=O)O)c1cc(=O)[nH]o1", "max dye-equivalent concentration": "inactive"},
      {"smiles": "CCOC(=O)c1c(-c2ccccc2)oc2ccc(OC(=O)N(C)C)cc12", "max dye-equivalent concentration": "53 nM (active)"},
      {"smiles": "C[C@@]12CC[C@H](O)C[C@@H]1CC[C@@H]1[C@@H]2CC[C@@]2(C)[C@@H](C3=CC(=O)OC3)[C@H](O)C[C@]12O", "max dye-equivalent concentration": "inactive"},
      {"smiles": "NC[C@H](O)c1ccc(O)cc1", "max dye-equivalent concentration": "inactive"},
      {"smiles": "C/C(CCc1c[nH]c2ccccc12)=N\\O", "max dye-equivalent concentration": "16 nM (active)"},
      {"smiles": "CS(=N)(=O)CC[C@H](N)P(=O)(O)O", "note": "(stereo not given in full)", "max dye-equivalent concentration": "inactive"},
      {"smiles": "CCOC(=O)c1c(N)n(Cc2ccccc2)c2nc3ccccc3nc12", "max dye-equivalent concentration": "1500 nM (active)"},
      {"smiles": "CCCCCCN=C(CC)c1c(O)n(CCCC)c(=O)[nH]c1=O", "max dye-equivalent concentration": "inactive"},
      {"smiles": "NC(=O)c1ccc(OC[C@H](O)CN2CC=C(c3ccc(F)cc3)CC2)cc1", "max dye-equivalent concentration": "inactive"},
      {"smiles": "c1ccc(N2CC[C@@]3(CCCNC3)C2)nc1", "max dye-equivalent concentration": "inactive"},
      {"smiles": "CCN(CC)CCn1ncc2c(N)ncnc21", "max dye-equivalent concentration": "inactive"},
      {"smiles": "O=C1C2CCN(CC2)C1(CO)CO", "max dye-equivalent concentration": "inactive"},
      {"smiles": "C[C@@]12CC[C@H]3[C@@H](CC[C@]4(O)C[C@H](O)CC[C@@]34C=O)[C@]1(O)CC[C@@H]2C1=CC(=O)OC1", "max dye-equivalent concentration": "inactive"},
      {"smiles": "c1ccc(CN2CC[C@@]3(CCCNC3)C2)cc1", "max dye-equivalent concentration": "13 nM (active)"},
      {"smiles": "CC(C)CCC1(CCN)C(=O)NC(=O)NC1=O", "max dye-equivalent concentration": "inactive"},
      {"smiles": "NCCc1c[nH]c2ccc(O)cc12", "max dye-equivalent concentration": "inactive"},
      {"smiles": "O=C(O)C(=O)Cc1ccc2c(c1)OCO2", "max dye-equivalent concentration": "inactive"},
      {"smiles": "NCC[Se][Se]CCN", "max dye-equivalent concentration": "inactive"},
      {"smiles": "O=C(c1cc(-c2ccncc2)nc2ccccc12)N1CCC2(CC1)OCCO2", "max dye-equivalent concentration": "inactive"}
    ]}
  ]
}
